Laboratory results as given in PubChem BioAssay.
Unmarked numbers belong to inactive results. The rule behind the calls is not given here.

target: Pantothenate synthetase (Mycobacterium tuberculosis (strain ATCC 25618 / H37Rv)) (UniProt P9WIL5); assay: Recombinant Mtb pantothenate synthetase (PanC) inhibitors, coupled enzyme, confirmatory (AID 375); details: coupled enzyme assay; at 10 µM, stronger effect = higher value;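 note: 0% = full reaction with vehicle and 100% = no enzyme background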
Sequence (P9WIL5 whole entry, looked up): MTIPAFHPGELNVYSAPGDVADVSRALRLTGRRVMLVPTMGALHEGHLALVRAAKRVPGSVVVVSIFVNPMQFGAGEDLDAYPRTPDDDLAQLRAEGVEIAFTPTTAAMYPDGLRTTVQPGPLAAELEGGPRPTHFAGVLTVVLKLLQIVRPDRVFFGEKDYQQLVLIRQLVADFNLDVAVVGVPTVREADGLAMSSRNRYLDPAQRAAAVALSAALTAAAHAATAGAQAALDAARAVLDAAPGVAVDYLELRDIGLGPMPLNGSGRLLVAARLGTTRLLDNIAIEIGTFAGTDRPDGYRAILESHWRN

Structure (SMILES) | inhibition [%]
CC(C)=CC/C=C1\CCC(C(=O)O)C(C(=O)O)C1 (centres undefined) | 0
CCCn1c(SCC(=O)NC(C)(C)C)nnc1C(C)C | 3
CCOC(=O)NC(=O)CSc1nnnn1-c1ccc(Cl)cc1 | 0
COc1cccc(C2CC(c3ccc(F)cc3)Nc3nc(N)nn32)c1 (centres undefined) | 0
O=C(Nc1ccccc1C(F)(F)F)c1cc(S(=O)(=O)N2CCOCC2)ccc1F | 0
O=C1c2ccccc2C(=O)N1C/C=C/c1ccccc1 | 2
CCOC(=O)Cn1c(CN2CCN(c3cccc(Cl)c3)CC2)nc2c1c(=O)[nH]c(=O)n2C | 0
COc1ccc2c(c1)Sc1ccccc1N2CCN(C)C | 3
CCOC(=O)C1=C(C)NC(C)=C(C(=O)OCC)C1c1cc(N)ccc1OC(F)F | 0
COc1ccc(C(=O)N2CCN(C3CCC(c4ccccc4)CC3)CC2)cc1OC (centres undefined) | 2
Cc1ccc(CCSCC(=O)O)cn1 | 0
CC(C)(C)NC(=O)C(Cc1ccccc1)NS(=O)(=O)c1cccc2nsnc12 (centres undefined) | 0
CN(C)CCOC(c1ccccc1)c1ccccc1 | 0
O=C(C1CCN(c2nnc(-n3cccc3)s2)CC1)N1CCOCC1 | 0
Cc1nc(N2CCOCC2)[nH]c(=O)c1CCC(C)C | 8
O=C(Nc1nnc(COc2ccc(F)cc2)s1)c1cccs1 | 5
Cc1cc2cc(CNC(=O)c3ccc4c(c3)OCO4)ccc2[nH]1 | 0
Cc1ccnc(NC(=O)CCC(=O)N(CC(=O)NC(C)(C)C)C2CCCC2)c1 | 0
CCn1c2ccccc2c2cc(Nc3cc(C)nc4ncnn34)ccc21 | 0
COC(=O)Nc1ccc(NC(C)=O)cc1 | 0

Structure (SMILES) | inhibition [%]
O=C1NC2(Nc3ccccc31)C(=O)Nc1ccccc12 (centres undefined) | 0
CC(C)CC1NC2(C(=O)N(C)c3ccccc32)C2C(=O)N(C(C)C)C(=O)C12 (centres undefined) | 0
C=CCn1c(=O)c(C(=O)Nc2ccccc2C(=O)OCC)c(O)c2ccccc21 | 0
Cc1c(-n2c(CN3C(=O)c4ccccc4C3=O)nc3ccccc3c2=O)c(=O)n(-c2ccccc2)n1C | 0
CCN(C(=O)c1cc2cc3ccc(C)cc3nc2o1)c1ccc(OC)cc1 | 6
C[C@H]1C[C@H]2[C@@H]3CCC4=CC(=O)C=C[C@]4(C)[C@@]3(Cl)[C@@H](O)C[C@]2(C)[C@@]1(O)C(=O)CO | 4
N=c1c(C(=O)NCc2ccccc2)cc2c(=O)n3ccccc3nc2n1Cc1ccco1 | 0
CCOC(=O)CSc1nc(N)c2c3c(sc2n1)CCCC3 | 0
CN1CCN(C(=O)c2cnn3c(C(F)F)cc(C4CC4)nc23)CC1 | 6
Cc1nc(SC2C=CS(=O)(=O)C2)n[nH]1 (centres undefined) | 5
CN1C(=O)c2c(sc3c2CCCC3)NC1c1ccccc1O (centres undefined) | 0
CC1(C)Cc2c(c(-c3ccccc3)nc(N3CCCC3)c2C(N)=O)CO1 | 4
COCCCN(C(C)=O)c1nc(-c2ccccc2)cs1 | 0
CC(C)CCNC(=O)C1CCN(C(=O)N(C)C)CC1 | 0
COCc1ccccc1Cn1cnc2c1c(=O)n(C)c(=O)n2C | 3
O=C(Nc1ncc(Cc2ccccc2)s1)C1CCCO1 (centres undefined) | 5
COC(=O)c1ccccc1NC(=O)CN1CCC(n2nnc3cc(F)ccc32)CC1 | 0
COc1ccc(C2/C(=C(/O)c3ccc(OC(C)C)cc3)C(=O)C(=O)N2CCCN2CCOCC2)cc1 (centres undefined) | 0
CCCOc1ccc2nc(NC(=O)OC)[nH]c2c1 | 0
